Assay results as given in the antibiotic and cytotoxicity screens of Wong et al. (2023).
The whole screen tested about 39,000 compounds, of which about 1,500 (3.8%) were called active. The full list was thinned out, with actives kept by preference.

Tested on: HSkMC (human skeletal muscle cells)
Assay: cytotoxicity call (relative viability < 0.9)
Details: 10 µM

Row | Compound | cytotoxicity call
1 | COc1cc2c(NC3CCN(C)CC3)nc(N3CCCN(C)CC3)nc2cc1OCCOCCN(C)C | inactive
2 | COc1ccc2c3c([nH]c2c1)[C@H](CO)N(CC1CCCCC1)C[C@]13CCN(CC1)C(=O)NC1CCCC1 | active
3 | C[C@@H]1CCCCO[C@H](CN(C)Cc2ccc(Cl)c(Cl)c2)[C@@H](C)CN([C@@H](C)CO)C(=O)c2cc(NC(=O)NC3CCCCC3)ccc2O1 | active
4 | NC(=O)N1CCC(CC(=O)N2CCC([C@H]3c4ncc(Br)cc4CCc4cc(Cl)cc(Br)c43)CC2)CC1 | inactive
5 | C[C@@H]1CCCCO[C@@H](CN(C)C(=O)C2CCCCC2)[C@@H](C)CN([C@@H](C)CO)C(=O)c2cc(NC(=O)Cc3ccccc3)ccc2O1 | inactive
6 | COc1ccc(S(=O)(=O)Nc2ccc3c(c2)OC[C@@H](C)N(C)C[C@@H](C)[C@H](OC)CN(C)C3=O)cc1 | inactive
7 | Cc1noc(C)c1NC(=O)Nc1ccc2c(c1)C(=O)N([C@@H](C)CO)C[C@@H](C)[C@H](CN(C)C(=O)Nc1cccc3ccccc13)OCCCC[C@H](C)O2 | inactive
8 | NCc1ccc2nsnc2c1 | inactive
9 | C[C@@H]1CN([C@H](C)CO)C(=O)Cc2cc(NC(=O)c3ccncc3)ccc2O[C@H]1CN(C)Cc1ccc2c(c1)OCO2 | inactive
10 | C[C@H]1CN([C@@H](C)CO)C(=O)Cc2cc(NC(=O)Cc3cn(C)c4ccccc34)ccc2O[C@H]1CN(C)Cc1ccc(Oc2ccccc2)cc1 | active
11 | C[C@@H]1CN([C@H](C)CO)C(=O)c2cc(NC(=O)Cn3cnnn3)ccc2O[C@H]1CN(C)Cc1ccc(-c2ccccc2)cc1 | inactive
12 | Cc1nnc(SCC2=C(C(=O)[O-])N3C(=O)C(NC(=O)Cn4cnnn4)C3SC2)s1.[Na+] (stereo not drawn) | inactive
13 | C[C@H]1CN([C@@H](C)CO)C(=O)c2c(c3ccccc3n2C)-c2ccccc2CO[C@H]1CN(C)Cc1ccccc1C(F)(F)F | inactive
14 | COc1ccc(CN(C)C[C@H]2Oc3c(NC(=O)Nc4ccc(C(F)(F)F)cc4)cccc3C(=O)N([C@H](C)CO)C[C@@H]2C)cc1 | active
15 | Cc1noc(C)c1S(=O)(=O)Nc1cccc2c1O[C@H](CN(C)S(=O)(=O)c1ccccc1)[C@H](C)CN([C@@H](C)CO)C2=O | inactive
16 | CN(C)N(C)C(=O)[C@@]1(Cc2ccccc2)CCCN(C(=O)[C@@H](Cc2c[nH]c3ccccc23)NC(=O)C(C)(C)N)C1 | inactive
17 | CO[C@H](C(=O)N(C)C[C@@H]1OCc2ccccc2-c2c(n(C)c3ccccc23)C(=O)N([C@@H](C)CO)C[C@@H]1C)c1ccccc1 | inactive
18 | COC[C@@H]1CNN1C(=O)c1cc(C)oc1C | inactive
19 | CCc1nc2ccccc2c(C(=O)Nc2cccc(Cl)c2)c1C | inactive
20 | C[C@H](CO)N1C[C@H](C)[C@@H](CN(C)C(=O)Nc2ccc3c(c2)OCO3)OCCCC[C@H](C)Oc2ccc(NC(=O)C3CCCCC3)cc2C1=O | inactive
21 | COc1ccc(CN(C)C[C@H]2OCCCC[C@@H](C)Oc3ccc(NS(=O)(=O)c4ccc(OC)cc4)cc3C(=O)N([C@@H](C)CO)C[C@H]2C)cc1 | inactive
22 | C[C@H]1CN([C@@H](C)CO)C(=O)Cc2cc(NC(=O)Nc3ccc(C(F)(F)F)cc3)ccc2O[C@H]1CN(C)S(=O)(=O)c1ccc(Cl)cc1 | active
23 | C=CC(=O)Nc1cccc(C)c1Nc1ncc2cc(-c3c(Cl)c(OC)cc(OC)c3Cl)ccc2n1 | inactive
